Results taken from the supplement of paper PMC10498489.
The campaign covered roughly 2,300 compounds. About 330 (14%) showed activity.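 Rule for the calls: active = median modified Z-score above 1.96; inactive = 1.96 or below.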 A selection follows.

Test system: HepG2 Srxn1-GFP reporter cells (+30 nM CDDO-Me)
Test: Srxn1-GFP intensity median modified Z-score relative to plate median; higher = stronger NRF2 / oxidative stress reporter activation, active = hit call of the paper
Conditions: 10 µM; exposure time: 24h
Method in brief: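 In 96-well plates holding 20,000 HepG2 Srxn1-GFP BAC reporter cells per well, compound at 10 μM and an NRF2 activator at 30 nM were added together for 24 h, with DMSO at ≤0.1%, across three replicate plates. After fixation in formaldehyde and Hoechst staining, confocal images were analysed cell by cell for cytoplasmic GFP, and images containing under 100 cells were excluded. Values are replicate medians of the per-plate modified Z-score of GFP intensity, scaled by 1.4826 × median absolute deviation.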

Row | SMILES | Srxn1-GFP intensity median modified Z-score
1 | CCNC1(c2cccs2)CCCCC1=O (centres undefined) [euspeclibcmpd629] | -0.153 (inactive)
2 | O=C1NC(=O)C(=O)C(=O)N1 [euspeclibcmpd1767] | 0.258 (inactive)
3 | NC(=O)C[S@@+]([O-])C(c1ccccc1)c1ccccc1 [euspeclibcmpd2097] | 0.795 (inactive)
4 | O=c1[nH]c(=O)n(Cl)c(=O)n1Cl [euspeclibcmpd2375] | 0.319 (inactive)
5 | c1cncc(C2CCCCN2)c1 (centres undefined) [euspeclibcmpd1406] | 0.116 (inactive)
6 | COc1ccc2c(c1)[C@]13CCCC[C@@H]1[C@H](C2)N(C)CC3 [euspeclibcmpd87] | 0.145 (inactive)
7 | CC(=O)OC1CC(OC(C)=O)C2(C)C(CC(OC(C)=O)C3(C)C2CCC2(C)C(c4ccoc4)C(=O)C4OC423)C1(C)C (centres undefined) [euspeclibcmpd1943] | 1.55 (inactive)
8 | CC1(C)C(=O)C=C[C@@]2(C)C1C[C@@H](O)[C@]1(C)C2CC[C@@]2(C)[C@H](c3ccoc3)OC(=O)C3O[C@]321 (some centres undefined) [euspeclibcmpd1629] | 32.4 (active)
9 | COC(=O)C1CC(OC(C)=O)C(=O)C2C1(C)CCC1C(=O)OC(c3ccoc3)CC12C (centres undefined) [euspeclibcmpd1949] | -0.455 (inactive)
10 | CC(=O)O[C@@H]1CC2C(C)(C)C(=O)C=C[C@]2(C)C2CC[C@]3(C)C(=CC(=O)O[C@H]3c3ccoc3)[C@@]21C (some centres undefined) [euspeclibcmpd1551] | 38.8 (active)
11 | CC1(C)C2CC(=O)[C@]3(C)C(CC[C@@]4(C)[C@H](c5ccoc5)OC(=O)C5OC543)[C@@]2(C)[C@@H](O)C[C@H]1O (some centres undefined) [euspeclibcmpd1573] | -0.392 (inactive)
12 | CC1(C)C(=O)C2O[C@@H]2[C@@]2(C)C1C[C@@H](O)[C@]1(C)C2CC[C@@]2(C)[C@H](c3ccoc3)OC(=O)C3OC321 (some centres undefined) [euspeclibcmpd1634] | 0.977 (inactive)
13 | CC(CC(C(N)=O)(c1ccccc1)c1ccccc1)N(C)C (centres undefined) [euspeclibcmpd819] | -0.42 (inactive)
14 | C[N+]12CC[C@@]34c5ccccc5N5C(=O)CC6OCC=C(C1)[C@H](CC32)[C@@H]6C54 (some centres undefined) [euspeclibcmpd1705] | -0.091 (inactive)
15 | COc1cc2c(cc1O)CCNC2C (centres undefined) [euspeclibcmpd1467] | -0.387 (inactive)
16 | CCOP(=S)(OCC)Oc1ccc2c(C)c(Cl)c(=O)oc2c1 [euspeclibcmpd1023] | 1.02 (inactive)
17 | C[C@H]1O[C@H](O[C@H]2[C@H](O)[C@@H](O)[C@@H](O)[C@H](O)[C@@H]2O)[C@@H](N)C[C@@H]1N=C(N)C(=O)O [euspeclibcmpd1430] | -0.17 (inactive)

Row | SMILES | Srxn1-GFP intensity median modified Z-score
18 | NCCc1cc(O)c(O)cc1O [euspeclibcmpd220] | -0.288 (inactive)
19 | CC[C@H]1C[N@]2CCC1C[C@@H]2[C@@H](O)c1ccnc2ccc(OC)cc12 [euspeclibcmpd2090] | 0.772 (inactive)
20 | C[C@]12CCC3[C@@H](CC[C@@]45OC4C(=O)C(C#N)C[C@]35C)[C@H]1CC[C@@H]2O (some centres undefined) [euspeclibcmpd687] | -0.339 (inactive)
21 | CCC(C)[C@H]1O[C@]2(C=C[C@@H]1C)C[C@@H]1C[C@@H](C/C=C(\C)[C@@H](OC3C[C@H](OC)C(O[C@H]4C[C@H](OC)[C@@H](O)[C@H](C)O4)[C@H](C)O3)[C@@H](C)/C=C/C=C3\CO[C@@H]4[C@H](O)C(C)=CC(C(=O)O1)[C@]34O)O2 (some centres undefined) [euspeclibcmpd1285] | 16.3 (active)
22 | CC(C)(O)C(Cl)(Cl)Cl [euspeclibcmpd1104] | -0.138 (inactive)
23 | C=C[C@H]1C[N@]2CC[C@H]1C[C@@H]2[C@@H](OC(=O)OCC)c1ccnc2ccc(OC)cc12 [euspeclibcmpd1022] | -0.0707 (inactive)
24 | CC=C(C)C(=O)O[C@H]1CC[C@@]2(C)[C@@H]3CC[C@H]4[C@]5(O)C[C@H](O)[C@@]6(O)[C@@H](CN7C[C@@H](C)CC[C@H]7[C@@]6(C)O)[C@]5(O)C[C@@]42O[C@]13O [euspeclibcmpd1469] | 0.0522 (inactive)
25 | Nc1[nH]c(=O)n2c1C2 [euspeclibcmpd933] | 0.164 (inactive)
26 | CS(=N)(=O)CCC(N)C(=O)O (centres undefined) [euspeclibcmpd1752] | -0.455 (inactive)
27 | C[C@@H]1O[C@@H](O[C@H]2C[C@@H](O)[C@]3(CO)C4C(CC[C@]3(O)C2)[C@@]2(O)CCC(c3coc(O)c3)[C@@]2(C)C[C@H]4O)[C@H](O)[C@H](O)[C@H]1O (some centres undefined) [euspeclibcmpd1207] | -1.16 (inactive)
28 | C[C@@H]1O[C@@H](O[C@H]2CC[C@]3(C=O)C4CC[C@]5(C)C(c6coc(O)c6)CC[C@]5(O)C4CC[C@]3(O)C2)[C@H](O)[C@H](O)[C@H]1O (some centres undefined) [euspeclibcmpd1374] | 7.48 (active)
29 | CC1OC(OC2C=C3CCC4C(CCC5(C)C(c6ccc(=O)oc6)CCC45O)C3(C)CC2)C(O)C(O)C1O (centres undefined) [euspeclibcmpd1931] | 2.81 (active)
30 | C[C@H]1O[C@@H](O[C@H]2[C@@H](O)C[C@H](O[C@H]3[C@@H](O)C[C@H](O[C@H]4CC[C@]5(C)C6CC[C@]7(C)C(c8coc(O)c8)CC[C@]7(O)C6CC[C@@H]5C4)O[C@@H]3C)O[C@@H]2C)C[C@H](O)[C@@H]1O (some centres undefined) [euspeclibcmpd95] | -1.81 (inactive)
31 | CO[C@H]1[C@H](O)[C@@H](O[C@H]2CC[C@]3(C=O)C4CC[C@]5(C)C(c6coc(O)c6)CC[C@]5(O)C4CC[C@@H]3C2)O[C@@H](C)[C@@H]1O (some centres undefined) [euspeclibcmpd2165] | 3.39 (active)
32 | C[C@@]12C(c3coc(O)c3)CC[C@]1(O)C1CC[C@@H]3C[C@@H](O)CC[C@]3(C)C1C[C@H]2O (some centres undefined) [euspeclibcmpd2259] | -0.638 (inactive)
33 | C[C@H]1O[C@@H](O[C@H]2[C@@H](O)C[C@H](O[C@H]3[C@@H](O)C[C@H](O[C@H]4CC[C@]5(C)C6C[C@@H](O)[C@]7(C)C(c8coc(O)c8)CC[C@]7(O)C6CC[C@@H]5C4)O[C@@H]3C)O[C@@H]2C)C[C@H](O)[C@@H]1O (some centres undefined) [euspeclibcmpd96] | -1.88 (inactive)
34 | CC1OC(OC2C(O)CC(OC3C(O)CC(OC4CCC5(C)C(CCC6C5CCC5(C)C(c7coc(O)c7)C(O)CC65O)C4)OC3C)OC2C)CC(O)C1O (centres undefined) [euspeclibcmpd1936] | 2.78 (active)
